Out of some 5,500 compounds screened, about 2,000 (36%) were called active. About 18% were inconclusive and are not listed. Rule as the data show it: active = normalized growth mostly below about 0.91 (no sharp cut-off); inconclusive = no clear call, values can overlap the other calls; inactive = mostly above about 0.92. The list shows a part of the results.
Assay: chemical genetic growth profiling, strain panel (AID 1159580);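 also: tested at 20 µM; growth read once vehicle control cultures reached saturation at 30 °C; 1 = growth at the plate median or of vehicle wells; lower values mean less growth of the strain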
Settings: growth OD

Measured: normalized growth

COc1ccc2c(c1OC)C(=O)O[C@@H]2[C@H]1c2cc3c(cc2CCN1C)OCO3
inactive: S. cerevisiae deletion strains, locus YJR075W, strain HOC1, hits give low values 1.02 | S. cerevisiae deletion strains, locus YKL009W, strain mrt4, hits give low values 1.03 | S. cerevisiae deletion strains, locus YKL068W, hits give low values 1.02 | S. cerevisiae deletion strains, locus YKL085W, strain MDH1 (second series), hits give low values 1.04 | S. cerevisiae deletion strains, locus YKL085W, strain MDH1, hits give low values 1.04 | S. cerevisiae deletion strains, locus YKL160W, strain elf1, hits give low values 0.974 | S. cerevisiae deletion strains, locus YKL190W, strain CNB1, hits give low values 1.02 | S. cerevisiae deletion strains, locus YKR001C, strain vps1, hits give low values 1.03 | S. cerevisiae deletion strains, locus YKR026C, strain gcn3, hits give low values 0.998 | S. cerevisiae deletion strains, locus YKR091W, strain srl3, hits give low values 0.997 | S. cerevisiae deletion strains, locus YLL001W, strain dnm1, hits give low values 0.994 | S. cerevisiae deletion strains, locus YLL026W, hits give low values 0.992 | S. cerevisiae deletion strains, locus YLL041C, strain sdh2, hits give low values 1 | S. cerevisiae deletion strains, locus YLR027C, strain aat2, hits give low values 0.996 | S. cerevisiae deletion strains, locus YLR039C, strain RIC1, hits give low values 1.07 | S. cerevisiae deletion strains, locus YLR058C, strain SHM2, hits give low values 1.02 | S. cerevisiae deletion strains, locus YLR102C, strain apc9, hits give low values 1.01 | S. cerevisiae deletion strains, locus YLR113W, strain HOG1, hits give low values 0.991 | S. cerevisiae deletion strains, locus YLR221C, strain rsa3, hits give low values 0.983 | S. cerevisiae deletion strains, locus YLR258W, strain gsy2, hits give low values 0.988 | S. cerevisiae deletion strains, locus YLR262C, strain YPT6 (second series), hits give low values 0.98 | S. cerevisiae deletion strains, locus YLR262C, strain YPT6, hits give low values 1.04 | S. cerevisiae deletion strains, locus YLR268W, strain sec22, hits give low values 1.01 | S. cerevisiae deletion strains, locus YLR320W, strain mms22, hits give low values 0.967 | S. cerevisiae deletion strains, locus YLR330W, strain CHS5, hits give low values 1.02 | S. cerevisiae deletion strains, locus YLR342W, strain FKS1 (second series), hits give low values 1.06 | S. cerevisiae deletion strains, locus YLR342W, strain FKS1, hits give low values 0.984 | S. cerevisiae deletion strains, locus YLR357W, strain rsc2, hits give low values 0.998 | S. cerevisiae deletion strains, locus YLR370C, strain arc18, hits give low values 1 | S. cerevisiae deletion strains, locus YLR371W, strain rom2, hits give low values 1.02 | S. cerevisiae deletion strains, locus YLR384C, strain iki3, hits give low values 0.983 | S. cerevisiae deletion strains, locus YLR418C, strain cdc73, hits give low values 1.02 | S. cerevisiae deletion strains, locus YML016C, strain PPZ1, hits give low values 1.01 | S. cerevisiae deletion strains, locus YML032C, strain rad52, hits give low values 1.03 | S. cerevisiae deletion strains, locus YML120C, strain ndi1, hits give low values 0.985 | S. cerevisiae deletion strains, locus YML124C, strain tub3, hits give low values 1.02 | S. cerevisiae deletion strains, locus YMR058W, strain fet3, hits give low values 0.998 | S. cerevisiae deletion strains, locus YMR078C, strain ctf18, hits give low values 1.03 | S. cerevisiae deletion strains, locus YMR125W, strain sto1, hits give low values 0.988 | S. cerevisiae deletion strains, locus YMR129W, hits give low values 1 | S. cerevisiae deletion strains, locus YMR205C, strain PFK2, hits give low values 0.971 | S. cerevisiae deletion strains, locus YMR223W, strain ubp8, hits give low values 1.03 | S. cerevisiae deletion strains, locus YMR231W, strain pep5, hits give low values 0.993 | S. cerevisiae deletion strains, locus YMR263W, strain SAP30, hits give low values 1.01 | S. cerevisiae deletion strains, locus YMR307W, strain GAS1, hits give low values 1.09 | S. cerevisiae deletion strains, locus YNL067W, strain RPL9B, hits give low values 1.01 | S. cerevisiae deletion strains, locus YNL071W, strain lat1, hits give low values 0.997 | S. cerevisiae deletion strains, locus YNL128W, strain TEP1, hits give low values 1.02 | S. cerevisiae deletion strains, locus YNL153C, strain GIM3, hits give low values 1.01 | S. cerevisiae deletion strains, locus YNL183C, strain NPR1, hits give low values 0.953 | S. cerevisiae deletion strains, locus YNL209W, strain ssb2, hits give low values 0.993 | S. cerevisiae deletion strains, locus YNL233W, strain BNI4, hits give low values 1.02 | S. cerevisiae deletion strains, locus YNL248C, strain rpa49, hits give low values 0.999 | S. cerevisiae deletion strains, locus YNL250W, strain rad50, hits give low values 1.02 | S. cerevisiae deletion strains, locus YNL271C, strain bni1, hits give low values 1.01 | S. cerevisiae deletion strains, locus YNL298W, strain CLA4, hits give low values 1.03 | S. cerevisiae deletion strains, locus YNL307C, strain MCK1, hits give low values 1.02 | S. cerevisiae deletion strains, locus YNL322C, strain KRE1 (second series), hits give low values 0.99 | S. cerevisiae deletion strains, locus YNL322C, strain KRE1, hits give low values 1.01 | S. cerevisiae deletion strains, locus YNR049C, strain mso1, hits give low values 0.996 | S. cerevisiae deletion strains, locus YNR052C, strain pop2, hits give low values 1.02 | S. cerevisiae deletion strains, locus YOL006C, strain TOP1, hits give low values 1.04 | S. cerevisiae deletion strains, locus YOL012C, strain htz1 1.03 | S. cerevisiae deletion strains, locus YOL147C, strain pex11, hits give low values 1.02 | S. cerevisiae deletion strains, locus YOR001W, strain rrp6, hits give low values 0.998 | S. cerevisiae deletion strains, locus YOR061W, strain CKA2, hits give low values 1.02 | S. cerevisiae deletion strains, locus YOR069W, strain VPS5, hits give low values 1.02 | S. cerevisiae deletion strains, locus YOR070C, strain gyp1, hits give low values 0.984 | S. cerevisiae deletion strains, locus YOR080W, strain dia2, hits give low values 0.987 | S. cerevisiae deletion strains, locus YOR083W, strain WHI5, hits give low values 0.985 | S. cerevisiae deletion strains, locus YOR106W, strain vam3, hits give low values 0.972 | S. cerevisiae deletion strains, locus YOR136W, strain idh2, hits give low values 1.02 | S. cerevisiae deletion strains, locus YOR144C, strain elg1, hits give low values 1.02 | S. cerevisiae deletion strains, locus YOR184W, strain ser1, hits give low values 1.04 | S. cerevisiae deletion strains, locus YOR231W, strain MKK1, hits give low values 0.994 | S. cerevisiae deletion strains, locus YOR265W, strain rbl2, hits give low values 0.996 | S. cerevisiae deletion strains, locus YOR270C, strain vph1, hits give low values 1.01 | S. cerevisiae deletion strains, locus YOR290C, strain snf2, hits give low values 0.989 | S. cerevisiae deletion strains, locus YOR316C, strain cot1, hits give low values 1.02 | S. cerevisiae deletion strains, locus YPL051W, strain arl3, hits give low values 0.976 | S. cerevisiae deletion strains, locus YPL055C, strain LGE1, hits give low values 1.03 | S. cerevisiae deletion strains, locus YPL078C, strain atp4, hits give low values 1 | S. cerevisiae deletion strains, locus YPL106C, strain sse1, hits give low values 0.976 | S. cerevisiae deletion strains, locus YPL240C, strain hsp82, hits give low values 0.995 | S. cerevisiae deletion strains, locus YPL241C, strain CIN2, hits give low values 1.01 | S. cerevisiae deletion strains, locus YPL256C, strain CLN2, hits give low values 0.971 | S. cerevisiae deletion strains, locus YPR119W, strain clb2, hits give low values 1.02 | S. cerevisiae deletion strains, locus YPR141C, strain kar3, hits give low values 1.03 | S. cerevisiae deletion strains, locus YPR163C, strain tif3, hits give low values 1.03 | S. cerevisiae deletion strains, locus YPR167C, strain met16, hits give low values 1.02 | S. cerevisiae deletion strains, strain wtn01, hits give low values 1.02 | S. cerevisiae strains, strain wild type, hits give low values 1.01

— PubChem BioAssay AID1159580 (chemical genetic matrix, 2015)
